Compound activity from PubChem.
Sampled rows, rich in hits. Any-hit rate of the full collection: about 2.4%.
TMEM16A act – TMEM16A chloride channel activators or potentiators, primary screen, cell-based, HTS | HEK293 TMEM16A/YFP-H148Q/I152L, iodide quench fluorescence; stronger effect = lower value | B-score at 10 µM | 0.3% of 340,000 active | AID 623877, 2012;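 active means fluorescence-ratio B-score plate-corrected deviation score at least 3 library SD below zero, with starting fluorescence score within 5 deviations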;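 further: channel opened by trigger with iodide after compound preincubation; score built on the fluorescence ratio of max minus min over baseline; more negative score means more quench and so TMEM16A activation or potentiation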
CHT inh – inhibitors of human choline transporter CHT | High affinity choline transporter 1 (Homo sapiens), Q9GZV3 | CHT-expressing cells, membrane potential dye, choline response; stronger effect = lower value | B-score at 10 µM | 0.86% of 310,000 active | AID 488975, 2010;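 active means B-score over 3 SD under the library average, and starting fluorescence ratio not unusually high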;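 further: choline stimulus applied at its EC90 after an EC20 pre-addition; B-score computed on integrated fluorescence ratio after choline addition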
Target sequence (Q9GZV3 whole entry, looked up): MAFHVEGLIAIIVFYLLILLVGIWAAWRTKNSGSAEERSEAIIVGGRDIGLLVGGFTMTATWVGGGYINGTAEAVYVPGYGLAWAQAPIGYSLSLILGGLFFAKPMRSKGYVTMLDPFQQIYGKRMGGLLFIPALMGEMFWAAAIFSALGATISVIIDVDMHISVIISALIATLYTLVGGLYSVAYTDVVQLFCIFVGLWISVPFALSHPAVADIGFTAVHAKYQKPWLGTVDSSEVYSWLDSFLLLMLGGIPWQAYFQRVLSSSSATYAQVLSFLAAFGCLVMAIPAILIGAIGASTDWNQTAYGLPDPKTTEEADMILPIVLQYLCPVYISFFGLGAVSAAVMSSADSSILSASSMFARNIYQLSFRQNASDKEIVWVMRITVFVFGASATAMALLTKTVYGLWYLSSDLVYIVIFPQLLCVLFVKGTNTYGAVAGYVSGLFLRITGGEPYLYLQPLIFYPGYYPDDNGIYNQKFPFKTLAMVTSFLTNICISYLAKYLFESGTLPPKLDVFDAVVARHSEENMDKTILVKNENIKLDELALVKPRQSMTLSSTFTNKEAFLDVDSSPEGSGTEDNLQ
TMEM16A inh – TMEM16A chloride channel inhibitors, primary screen, cell-based, HTS; normalized B-score (activity score, 25-100; higher = stronger inhibition) at 10 µM; AID 588511, 2011; 1.2% of 310,000 active; HEK293 TMEM16A/YFP iodide influx fluorescence, ionomycin;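 active means ratio plate-corrected score three or more library SD toward inhibition, starting fluorescence score within five deviations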;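 further: score derived from kinetic fluorescence span divided by baseline fluorescence per well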
CHT allo act – CHT positive allosteric modulators, primary screen, cell-based, membrane potential dye, choline EC20; High affinity choline transporter 1 (Homo sapiens), Q9GZV3; CHT-expressing cells; stronger effect = higher value; LV-AA mutant CHT in HEK293 cells; B-score at 10 µM; 0.49% of 310,000 active; AID 488977, 2010;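 active means initial fluorescence not abnormally high and integrated response B-score, plate-corrected, over 3 SD above library mean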
TMEM16A reconf – TMEM16A chloride channel inhibitors, confirmation, cell-based, re-confirmation; HEK293 TMEM16A/YFP-H148Q, iodide quench fluorescence; ionomycin added to raise cell calcium; 39% of 2,300 active; shares compounds with TMEM16A inh; inhibition, % at 10 µM;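 active means mean duplicate percent inhibition, scaled so buffer wells are 0 and the reference blocker 100, over three buffer SD above buffer mean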
TMEM16A Ca cntr – calcium mobilization in TMEM16A/YFP HEK293 cells, confirmation, counter-screen for TMEM16A inhibitor project | shares compounds with TMEM16A inh | Fluo4 calcium mobilization | calcium response (% of ionomycin), % at 10 µM | 2% of 2,300 active;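 active means duplicate-averaged calcium signal over 20% of the ionomycin maximum, relative to buffer baseline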;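 further: each well's signal is peak minus trough fluorescence divided by its pre-addition baseline; 0% = buffer wells and 100% = ionomycin wells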
YFP-HEK293 quench – iodide YFP quench changes in parental YFP-HEK293, counter-screen for TMEM16A inhibitor project, cell-based. shares compounds with TMEM16A inh. ionomycin. YFP ratio F(max-min)/F0 at 10 µM. 2,300 tested, under 10 active. AID 652233, 2013;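 active means yellow fluorescent protein signal ratio exceeding the buffer control mean by over 5 SD of those controls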;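 further: ratio is mean of duplicate wells from kinetic YFP trace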
ClC-1 rat inh – ClC-1 chloride channel inhibition, selectivity assay for TMEM16A inhibitor project, cell-based, voltage-dependent ClC-1; 2,300 tested, under 10 active; ratio percent, % at 10 µM; shares compounds with TMEM16A inh; CHO ClC-1-YFP, iodide influx fluorescence quench; iodide control reads 0, buffer control 100;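 active means duplicate-mean ratio percent above the mean of iodide-only control wells, which defines zero, plus 5 of their SD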;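 further: higher percent means stronger block of ClC-1 iodide influx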
Numbers without * were called inactive; i = inactive; nt = not tested or not shown; ! = not confirmed by another sample.

SMILES	TMEM16A act	CHT inh	TMEM16A inh	CHT allo act	TMEM16A reconf	TMEM16A Ca cntr	YFP-HEK293 quench	ClC-1 rat inh
O=C(O)CCC(=O)c1c[nH]c2ccccc12	i	i	i	i	nt	nt	nt	nt
COC(=O)c1ccc(CSc2nc(C(F)(F)F)c3c(c2C#N)CCC3)o1	i	i	100*	i	i	i	-1.1	-12
C=CCOC(=O)C1=C(C)NC(=O)NC1c1ccc(OC(=O)c2ccco2)c(OC)c1 (stereo unspecified)	i	i	i	i	nt	nt	nt	nt
O=C1/C(=C/c2cccs2)SC(=S)N1CCCC(=O)N(CCO)c1ccccc1	i	i	i	i	nt	nt	nt	nt
CC(OC(=O)Cn1c(C(F)(F)F)nc2ccccc21)C(=O)N1CCCc2ccccc21 (stereo unspecified)	i	i	100*	i	i	i	-1.3	0
CC(C)c1nc(CNC(=O)c2ccc(OC3CCN(Cc4ccccn4)CC3)cc2)cs1	i	i	i	i	nt	nt	nt	nt
CCCCn1c(N)c(N(CC(C)C)C(=O)C2CCN(S(=O)(=O)c3ccc(C)cc3)CC2)c(=O)[nH]c1=O	i	i	i	i	nt	nt	nt	nt
CCN(C(=O)CN1CCN(c2ccccc2F)CC1)c1c(N)n(Cc2ccccc2)c(=O)[nH]c1=O	i	i	100*	i	i	i	-0.96	-18
Cc1oc(-c2cccc(Cl)c2)nc1CN1CCC(C(=O)NCc2ccco2)CC1	i	i	i	i	nt	nt	nt	nt
Cc1cccc2sc(NC(=O)CN(C)S(=O)(=O)c3ccc(Br)s3)nc12	i	i	100*	i	i	i	-1	-6
O=c1cc(-c2ccccc2Cl)oc2c(NS(=O)(=O)c3ccccc3C(F)(F)F)ccc(O)c12	i	i	i	i	nt	nt	nt	nt
S=C(NCC1CCCO1)N1CCN(c2nc(-c3ccccc3)cs2)CC1 (stereo unspecified)	i	i	25*	i	18%*	i	-1.4	-2
COc1cc(Nc2nc3ccccc3n3nnnc23)cc(OC)c1OC	i	i	i	i	i	i	-0.81	-4
Nc1ccc(C(=O)NN2C(=O)[C@H](Cl)C2c2ccc(Cl)cc2)cc1 (stereo partly specified)	i	nt	nt	nt	nt	nt	nt	nt
C[C@H](O)[C@@H](C(=O)N1CCN(C(=O)OC(C)(C)C)CC1)n1cc(CCCCNC(=O)OC(C)(C)C)nn1	i	i	i	i	nt	nt	nt	nt
Cn1c(SCC(=O)Nc2ccc3c(c2)OCCO3)nnc1-c1ccco1	i	i	100*	i	i	i	-1	-22
Cc1cc(C)c(C#N)c(SCc2ccc(C#N)cc2)n1	i	i	i	i	nt	nt	nt	nt
COc1cc(NC(=O)CSCC(=O)Nc2cccc(C(F)(F)F)c2)c(Cl)cc1Cl	i	i	100*	i	i	i	-0.99	-9
CCCOc1ccc(NC(=O)C2CC(=O)N3CCCN=C3S2)cc1 (stereo unspecified)	i	i	25*	i	i	i	-1.1	-16
CN(c1ccccc1)S(=O)(=O)c1ccc(NC(=O)c2ccccc2)cc1	i	i	i	i	nt	nt	nt	nt
Cc1nc(NS(=O)(=O)c2ccc(Cl)s2)c2c3c(sc2n1)CCCC3	i	i	25*	i	17%*	i	-0.91	-26
Cc1ccsc1/C=N/Nc1ncc(Cl)cc1Cl	i	i	100*	i	40%*	i	-0.94	-8
CN(Cc1cccc(F)c1)C(=O)c1cc(=O)[nH]c2ccccc12	i	i	i	i	nt	nt	nt	nt
CC(OC(=O)CCc1nc2ccccc2c(=O)[nH]1)C(=O)c1ccc(C(C)(C)C)cc1 (stereo unspecified)	i	i	100*	i	28%*	i	-1	-24
CNC(=O)CSc1nnc(NC(=O)C2CC(=O)N(c3ccccc3OC)C2)s1 (stereo unspecified)	i	i	i	i	nt	nt	nt	nt
SMILES	TMEM16A act	CHT inh	TMEM16A inh	CHT allo act	TMEM16A reconf	TMEM16A Ca cntr	YFP-HEK293 quench	ClC-1 rat inh
COC(=O)c1c(NC(=O)c2ccc(OC(C)C)cc2)sc2c1CC(C)(C)NC2(C)C	i	i	100*	i	i	i	-0.9	-7
c1ccc(CNc2ncnc3ccccc23)cc1	i	i	25*!	i	i	i	-1.2	-17
CCCNC(=S)N(Cc1ccccc1)Cc1nc2ccccc2c(=O)[nH]1	i	i	i	i	nt	nt	nt	nt
Cc1cc(OCC(=O)N(Cc2ccccc2)C2CCS(=O)(=O)C2)ccc1Cl (stereo unspecified)	i	i	i	i	nt	nt	nt	nt
OC(COc1ccc2ccccc2c1Br)Cn1ccnc1 (stereo unspecified)	i	i	25*	i	i	i	-1	-1
CS(=O)(=O)c1cccc(S(=O)(=O)N2CCCCCC2)c1	i	i	i	i	nt	nt	nt	nt
COC(=O)c1cc(Br)ccc1NC(=O)CCNC(=O)c1ccco1	i	i	i	i	nt	nt	nt	nt
COc1ccc(N/C(=C2\CCCC2=O)C2CCCCC2)cc1	i	i	i	i	i	i	-1	-15
Cc1cc(C)c2c(n1)sc1c(N3CCN(CCO)CC3)ncnc12	i	i	i	i	nt	nt	nt	nt
NC(N)=NN=C1CCCCCCCCCCC1	i	i	i	i	i	i	-1	-8
COc1ccc(N(C)C2=NS(=O)(=O)c3ccccc32)cc1	i	i	100*	i	i	i	-1.1	-2
CC(=O)c1ccc2noc(-c3cccc(C)c3)c2c1	i	i	i	i	nt	nt	nt	nt
O=C(Nc1nc(-c2nc3ccccc3s2)cs1)c1ccc(S(=O)(=O)N2CCOCC2)cc1	i	i	100*	i	33%*	i	-0.91	-22
Cc1c(F)cccc1NS(=O)(=O)c1ccc(OCCNS(C)(=O)=O)cc1	i	i	i	i	nt	nt	nt	nt
COc1ccc(-n2c(SCCC(=O)O)nnc2-c2ccncc2)cc1	i	i	100*	i	i	i	-1.2	2
COc1ccc(-c2csc(N(CCCN(C)C)C(=O)c3ccccc3F)n2)cc1	i	i	i	i	nt	nt	nt	nt
CN(CCOc1ccccc1)CC(=O)Nc1ccc([N+](=O)[O-])cc1Cl	i	i	25*	i	19%*	i	-1.1	-8
Cc1nc(NCc2ccc3c(c2)OCO3)c2oc3ccccc3c2n1	i	i	25*	i	i	i	-1.2	-4
